# Data reported in paper PMC4336329 (PLoS ONE, 2015).
# Hit rate of the full screen: of about 310,000 compounds, about 14,000 (4.5%) showed an effect of 50% or more. Effects have a minus sign here. The entries come from a sample that favours strong results as a whole.
# Biological target: human ether-à-go-go-related gene (hERG) potassium channel (human, UniProt Q12809)
# Experiment: primary screen, population patch clamp on CHO cells stably expressing hERG; higher = less effect of the substance
# 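Further: peak tail current of the secondary pulse compared with the same well before compound.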
# human ether-à-go-go-related gene (hERG) potassium channel, sequence (Q12809 whole entry, looked up): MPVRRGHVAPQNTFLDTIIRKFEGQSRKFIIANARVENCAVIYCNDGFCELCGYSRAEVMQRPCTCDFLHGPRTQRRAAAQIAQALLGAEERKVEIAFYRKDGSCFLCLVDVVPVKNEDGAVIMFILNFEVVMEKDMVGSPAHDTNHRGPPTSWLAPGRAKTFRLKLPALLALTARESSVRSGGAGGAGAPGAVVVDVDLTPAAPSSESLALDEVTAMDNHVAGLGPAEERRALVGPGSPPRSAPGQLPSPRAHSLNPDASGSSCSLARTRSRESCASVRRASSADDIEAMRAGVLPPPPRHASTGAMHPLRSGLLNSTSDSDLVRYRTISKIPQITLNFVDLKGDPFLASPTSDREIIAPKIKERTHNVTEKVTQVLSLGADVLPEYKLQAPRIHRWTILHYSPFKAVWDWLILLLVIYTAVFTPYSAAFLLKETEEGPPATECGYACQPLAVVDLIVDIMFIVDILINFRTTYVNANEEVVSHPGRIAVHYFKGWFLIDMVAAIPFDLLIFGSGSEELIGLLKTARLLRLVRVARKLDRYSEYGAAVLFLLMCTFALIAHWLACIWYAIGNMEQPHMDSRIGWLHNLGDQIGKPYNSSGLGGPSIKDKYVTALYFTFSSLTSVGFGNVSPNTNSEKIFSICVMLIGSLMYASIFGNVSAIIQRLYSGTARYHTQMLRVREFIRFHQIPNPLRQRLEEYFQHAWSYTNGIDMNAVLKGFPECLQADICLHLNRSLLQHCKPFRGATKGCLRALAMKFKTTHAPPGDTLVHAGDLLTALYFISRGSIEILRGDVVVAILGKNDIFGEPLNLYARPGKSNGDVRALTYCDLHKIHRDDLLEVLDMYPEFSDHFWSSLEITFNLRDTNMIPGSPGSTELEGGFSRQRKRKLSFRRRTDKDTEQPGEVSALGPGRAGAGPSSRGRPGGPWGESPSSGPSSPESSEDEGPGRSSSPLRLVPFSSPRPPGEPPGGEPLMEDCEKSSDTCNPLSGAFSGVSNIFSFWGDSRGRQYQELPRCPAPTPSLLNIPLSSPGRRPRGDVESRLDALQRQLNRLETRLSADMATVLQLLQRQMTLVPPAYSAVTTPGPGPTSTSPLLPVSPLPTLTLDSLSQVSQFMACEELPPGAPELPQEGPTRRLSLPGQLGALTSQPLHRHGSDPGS
row,SMILES,"hERG current change (%, negative = inhibition) at 10uM"
1,O=C(NC1CCCCC1)C1CC=CCC1C(=O)OCC(Cl)=C(Cl)Cl (stereo not drawn),-20.7%
2,O=c1nc2ccccc2c2n1CC(CN1CCN(C(c3ccccc3)c3ccccc3)CC1)N2 (stereo not drawn),-81.4%
3,O=C(Nc1ccccc1Oc1cccnc1)C1CCCN(C/C=C/c2ccccc2)C1 (stereo not drawn),-76.9%
4,CN1CCN(C(=O)c2ccccc2Nc2ccc(SC(F)F)cc2)CC1.Cl,-26%
5,CN(C)CCCN(C(=O)c1ccc(N2C(=O)CCC2=O)cc1)c1nc2c(F)cccc2s1.Cl,-0.103%
6,O=[N+]([O-])c1cccnc1N1CCC(c2cc(-c3cccc(C(F)(F)F)c3)n[nH]2)CC1,-13.7%
7,O=C(O)C(=O)O.O=C(c1cccs1)N1CCN(CCCc2ccccc2)CC1,-64.5%
8,COC(=O)N/N=C/c1ccc(-c2cccc(Cl)c2)o1,-3.5%
9,Cn1c(=O)c2c(SCC(=O)N3CCOCC3)nc(-c3ccccc3F)nc2n(C)c1=O,-8.27%
10,Cc1cc([N+](=O)[O-])ccc1NC(=O)c1sc2ncn(CC(=O)N3CCOCC3)c(=O)c2c1C,-0.176%
11,CCOC(=O)C1CCN(c2c(Nc3ccc(C)c(C)c3)c(=O)c2=O)CC1,-12.6%
12,O=C(COC(=O)C1=NN(c2ccccc2)C(=O)CC1)Nc1ccc([N+](=O)[O-])cc1C(F)(F)F,5.08%
13,CC(=O)Oc1cc2c(cc1Cl)C(c1cccs1)CC1(CC(C)(C)NC(=S)N1)O2 (stereo not drawn),9.77%
14,COc1cc2ccccc2cc1C(=O)N1CCCCC1,-0.827%
15,O=C(O)C12C[C@H]3C[C@@H](C1)CC(n1ncc(N4CCN(c5ccccc5)CC4)c(Cl)c1=O)(C3)C2,9.94%
16,Cc1ccc(S(=O)(=O)Nc2cccc(C(=O)NCC3(N4CCCCC4)CCCCC3)c2)cc1F,-82.6%
17,O=C(CCCCCl)Nc1c2c(nc3ccccc13)CCC2,-23.6%
18,COc1ccc(CCn2c(=N)c(S(=O)(=O)c3ccccc3)cc3c(=O)n4ccccc4nc32)cc1,10.9%
19,Cc1cc(S(=O)(=O)Nc2ccc(C(=O)NCC3(N4CCCCC4)CCCCC3)cc2)ccc1F,-66.4%
20,CCCCCn1c(CN2CCCCC2C)nc2c1c(=O)n(C)c(=O)n2C (stereo not drawn),-44.7%
21,CN(C)/C=N/c1sccc1C(N)=O,6.62%

row,SMILES,"hERG current change (%, negative = inhibition) at 10uM"
1,COc1ccc(CCNC(=O)/C=C/c2ccco2)cc1OC,0.593%
2,Cc1ccccc1CN1CCN(C(=O)c2cc(-c3ccncc3)nc3ccccc23)CC1,-76.7%
3,O=C(NCc1ccccc1)C1CCCN(S(=O)(=O)c2cccc3nonc23)C1 (stereo not drawn),9.65%
4,CCOC(=O)C1(Cc2cccc(OC)c2)CCN(CC(O)CO)CC1 (stereo not drawn),-4.39%
5,COc1ccc(-c2cc(C(F)F)n3ncc(C(=O)N4CCN(C(=O)c5ccco5)CC4)c3n2)cc1,-34.8%
6,CC(=O)Nc1ccc(S(=O)(=O)N[C@@H](C)C(=O)Nc2ccc(N3CCOCC3)cc2)cc1,15.1%
7,CCN1CCN(C(=O)c2ccc(COc3cccc(Cl)c3)o2)CC1,-23.7%
8,O=C(N/N=C/c1ccc(O)c(O)c1O)/C(=C/c1ccc([N+](=O)[O-])cc1)NC(=O)c1ccccc1,12.4%
9,COc1cccc(OC)c1C(=O)Nc1ccc(Cc2ccncc2)cc1,8.86%
10,Cc1cc(=O)c2cc(C(=O)c3ccccc3)ccc2[nH]1,-4.4%
11,COc1ccc(OC)c(CCNC(=O)CC2(CC3=NS(=O)(=O)c4ccccc4N3)CCCC2)c1,-11.2%
12,CCOC(=O)N1CCN(S(=O)(=O)c2ccc(C)cc2)CC1,17.9%
13,CCOC(=O)C1CCCN(C(=O)C(=O)Nc2ccc3nc4n(c(=O)c3c2)CCCCC4)C1 (stereo not drawn),-1.21%
14,CC(=O)N1CCc2c(sc(NC(=O)C3COc4ccccc4O3)c2C(N)=O)C1 (stereo not drawn),-20%
15,Cl.OC(CN1CCOCC1)CN(c1ccccc1)c1ccccc1 (stereo not drawn),-28.5%
16,Cc1nn(C)c(C)c1/C=C(/C(=O)C(C)(C)C)n1cncn1,28.5%
17,O=C(CN1CCN(Cc2ccccc2F)C1=O)NC1CCCC1,1.87%
18,CCN1CCN(c2ccc(N3CCN(C(=O)c4ccc(Br)o4)CC3)nn2)CC1,-71.5%
19,COc1ccc2c(Cl)c(C(=O)NN)sc2c1,7.88%
20,COc1cc(C)c(NC(=S)Nc2cccc(Cl)c2C)cc1OC,11.1%
21,NNC(=O)c1csc(-c2cccc(C(F)(F)F)c2)n1,-30%

row,SMILES,"hERG current change (%, negative = inhibition) at 10uM"
1,Cn1c(-c2cccc([N+](=O)[O-])c2)cnc1NCc1cccc(F)c1.O=C(O)C(=O)O,-54.1%
2,COc1cc(C2C(C(=O)c3ccc(C)o3)=C(O)C(=O)N2Cc2cccnc2)ccc1O (stereo not drawn),10.9%
3,CCn1c(C(=O)N2CCC(C(=O)N3CCN(c4ccccn4)CC3)CC2)cc2sccc21,-60.5%
4,CCCN(CCC)CCN1C(=O)C2C(C(=O)Nc3ccc(C)cc3)C3C=CC2(O3)C1C(=O)NC1CCCCC1 (stereo not drawn),-30.2%
5,O=C(NNC(=O)c1cccnc1)NC12CC3CC(CC(C3)C1)C2,-2.41%
6,CCNc1nc(Oc2ccc(=O)[nH]n2)nc(SC)n1,8.57%
7,Cc1ccc(-c2cc(-c3ccccc3)nc(N(C)N)n2)cc1,16.7%
8,CC1CCCC(NC(=O)CCn2c(=O)oc3ccccc32)C1C (stereo not drawn),-18.4%
9,CC(C)CN(CC(C)C)C(=O)c1cccc(S(=O)(=O)N2CCc3ccccc32)c1,-24.9%
10,Cc1ccc(-c2cc(-c3ccc(C)cc3)[n+](-c3ccccc3)c(-c3ccc(C)cc3)c2)cc1.[O-][Cl+3]([O-])([O-])[O-],-80.2%
11,CCOC(=O)C1(C)NC(c2ccco2)C2C(=O)N(c3ccccc3)C(=O)C21 (stereo not drawn),10.4%
12,COc1ccccc1NC(=O)Nc1nc(CC(=O)NCc2ccc(F)cc2)cs1,-11.4%
13,CN1CCN(c2nc(-c3cccc([N+](=O)[O-])c3)nc3ccccc23)CC1,-48.4%
14,COc1ccc(C(=O)c2cnc3ccccc3c2-c2ccccc2)cc1,-9.47%
15,CCOC(=O)c1[nH]c2ccc(C)cc2c1N=C(C)N(C)C,-9.99%
16,COc1ccccc1C(CNC(=O)c1cccc(NS(=O)(=O)c2ccc(C)c(F)c2)c1)N1CCCC1 (stereo not drawn),-40.9%
17,COc1cccc(N2CCN(C(=O)c3ccc(CS(=O)c4ccc(Cl)cc4)o3)CC2)c1 (stereo not drawn),-42%
18,CCOC(=O)COc1ccc(C2CC(C)=NN2c2ccccc2)cc1 (stereo not drawn),-0.31%
19,Cc1nccn1CCN(C)Cc1cn(Cc2ccccc2)nc1-c1ccc2c(c1)OCO2,-60%
20,CCc1ccc(N(CC(=O)NCc2cccnc2)S(=O)(=O)c2ccccc2)cc1,-27%
21,Cc1ccc(-n2ncc3c2ncn2c(C)nnc32)cc1C,-10.5%

row,SMILES,"hERG current change (%, negative = inhibition) at 10uM"
1,Cl.O=C(NN1CCN(Cc2ccccc2)CC1)c1ccc(N2CCOCC2)c([N+](=O)[O-])c1,-66.6%
2,N#CCOC(=O)C1CSC2(c3ccc(Br)cc3)CCC(=O)N12 (stereo not drawn),8.43%
3,Cc1noc(C)c1S(=O)(=O)N1CCC(C(=O)NC2CCN(Cc3ccccc3)CC2)CC1,-25%
4,Cn1nc(C(F)(F)F)c(-c2ccc(Br)cc2)c1NC(=O)Nc1ccc(F)cc1F,13%
5,COC(=O)NNC(=O)C1CCC(C)CC1 (stereo not drawn),-27.2%
6,CCOc1ccc(NC(=O)CN2CCN(CC(=O)Nc3cc(OC)cc(OC)c3)CC2)cc1,-74.9%
7,COc1ccccc1N1CCN(c2cc(N3CCCC3)nc(C)n2)CC1,-65.3%
8,Cc1onc(-c2ccccc2)c1C(=O)OCC(=O)NC(=O)c1ccccc1,-31.1%
9,O=C(CCCN1C(=O)CSc2ncccc21)N1CCN(Cc2ccccc2)CC1,6.42%
10,COCCNC(=O)Cc1cn(C)c2ccccc12,4.15%
11,S=C(Nc1ccccc1)Nc1nc2ccccc2n1CCOc1ccc(Br)cc1,11.6%
12,Cc1ccc(-c2cc(C(=O)NCCCn3ccnc3)c3ccccc3n2)s1,-70.9%
13,COc1ccc(NC(=O)CC2SC(=N)N(c3ccccc3)C2=O)c(OC)c1 (stereo not drawn),29.4%
14,COc1ccc(SC[C@H](Cc2ccccc2)N2CC[C@@H](C(C)(C)C)CCC2=O)cc1,9.92%
15,COc1cccc(-n2c(CN3CCN(Cc4ccccc4)CC3)nc3ccc([N+](=O)[O-])cc3c2=O)c1,-52.8%
16,COc1ccccc1NC(=O)C(C)N(C)CCOc1ccccc1 (stereo not drawn),16.5%
17,CC(C)Cn1c(N)c(C(=O)COC(=O)c2ccc(F)cc2)c(=O)n(C)c1=O,17.1%
18,CCOC(=O)c1cnc2c(OC)cccc2c1NCc1cccnc1,-72.2%
19,Cc1ccc(CNC(=O)CCCOc2cc(=O)n(C)c3ccccc23)o1,-17.9%
20,CC1CCN(Cc2nc(-c3ccc(Cl)cc3)no2)CC1,8.57%
21,COc1ccc(N(C(C)C(=O)NCCSCc2cccc(Cl)c2)S(C)(=O)=O)cc1 (stereo not drawn),-13.3%
